Bioassay records: PubChem BioAssay, The Scripps Research Institute Molecular Screening Center
PME-1 inh = blocks human protein phosphatase methylesterase 1; recombinant PME-1, FP-Rh probe fluorescence polarization; inhibition, % at 5.9 µM; 320,000 compounds, 0.53% hits; AID 2130;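 active = inhibition above the campaign mean of all compounds plus 3 SD, cut at about 26% in these data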;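 note: competitive labeling of PME-1 active site by serine hydrolase directed probe; inhibitors block probe labeling so polarization falls and inhibition rises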
Fam108B counter = counter-screen for RBBP9 inhibitors: inhibitors of mouse Fam108B | recombinant Fam108B, FP-Rh probe fluorescence polarization | inhibition, % at 9.51 µM | 300,000 compounds, 0.33% hits | AID 1947;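 active = inhibition above the screen mean inhibition plus 3 SD, computed separately per campaign, cut at about 18% in these data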;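 note: inhibitors lower polarization as less probe binds the enzyme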
GSTO1 inh = blocks human GSTO1 in RBBP9 counter-screen; P78417; recombinant GSTO1, activity-based probe fluorescence polarization; inhibition, % at 5.96 µM; 300,000 compounds, 1.1% hits; AID 1974;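 active = inhibition above the campaign mean inhibition plus 3 SD, cut at about 35% in these data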
pPAFAH FP inh = pPAFAH (human) enzyme inhibition | AID 463082 | Q13093 | recombinant pPAFAH, FP-rhodamine probe fluorescence polarization | 330,000 compounds, 1.5% hits | inhibition, % at 3.39 µM;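 active = inhibition above the mean inhibition across the screen plus 3 SD, cut at about 25% in these data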;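 note: inhibitors block binding of the rhodamine activity-based probe so polarization drops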
Target sequence (Q13093 whole entry, looked up): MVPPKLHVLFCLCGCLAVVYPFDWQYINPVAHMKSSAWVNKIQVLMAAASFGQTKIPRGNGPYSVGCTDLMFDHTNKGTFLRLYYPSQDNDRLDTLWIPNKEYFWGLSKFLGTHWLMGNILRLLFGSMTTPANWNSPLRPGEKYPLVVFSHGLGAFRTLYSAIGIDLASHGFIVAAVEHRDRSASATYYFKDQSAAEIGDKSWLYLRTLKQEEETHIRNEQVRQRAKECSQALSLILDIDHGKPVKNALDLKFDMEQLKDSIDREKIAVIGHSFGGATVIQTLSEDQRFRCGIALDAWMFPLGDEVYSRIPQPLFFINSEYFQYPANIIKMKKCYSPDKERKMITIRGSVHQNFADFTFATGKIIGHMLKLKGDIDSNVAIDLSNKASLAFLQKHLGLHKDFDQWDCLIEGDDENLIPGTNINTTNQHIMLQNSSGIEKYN
PAD4 FP inh = inhibitors of human PAD4. Q9UM07. recombinant PAD4, RCA probe fluorescence polarization. AID 485272. 330,000 compounds, 0.41% hits. inhibition, % at 6.36 µM;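 active = percent inhibition above a cutoff equal to the mean of all tested compounds plus 3 SD, cut at about 15% in these data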
GSTO1 inh conf = GSTO1 (human) inhibition, confirmation; recombinant GSTO1, probe fluorescence polarization; shares compounds with GSTO1 inh; AID 2176; inhibition, % at 5.96 µM; 2,400 compounds, 54% hits;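 active = inhibition above the primary screen's cutoff, its mean inhibition plus 3 SD, cut at about 35% in these data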;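 note: loss of polarization as inhibitors block binding of rhodamine sulfonate ester activity probe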
pPAFAH FP conf = confirmation of human plasma PAF acetylhydrolase (pPAFAH) inhibitors | shares compounds with pPAFAH FP inh | recombinant pPAFAH, FP-Rh probe fluorescence polarization | inhibition, % at 3.39 µM | 2,300 compounds, 72% hits | AID 463230;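 active = mean inhibition of the triplicate above the hit cutoff set for the earlier primary screen, cut at about 25% in these data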
Numbers stand for hits; . = inactive; / = not tested or not shown. Hits are enriched below; roughly 2.3% of the tested compounds scored in any of these assays.

SMILES	PME-1 inh	Fam108B counter	GSTO1 inh	pPAFAH FP inh	PAD4 FP inh	GSTO1 inh conf	others
COC(=O)C(C(C)=O)C1=C/C(=N\S(=O)(=O)c2ccc(C)cc2)c2ccccc2C1=O (stereo unspecified)	.	.	49	.	.	.
CC(=O)Nc1ccc(S(=O)(=O)N2CCC3(CC2)CC(=O)c2ccccc2O3)cc1	.	.	.	.	.	/
CC(=O)N1CCOc2ccc(S(=O)(=O)N3CCC(C(=O)NCc4ccc(F)cc4)CC3)cc21	.	.	.	.	.	/
Cc1ccc(N=Cc2cccc(O)c2O)c(C)c1	.	.	85	37	.	.	pPAFAH FP conf=.
CC[C@H](C)/C=C(C)/C=C/C1=CC2=CC(=O)[C@]3(C)OC(=O)[C@@H](C(C)=O)[C@@H]3C2=CO1	.	.	.	.	.	/
Cc1ccc2nc(N3CCN(c4cccc(C)c4C)CC3)c3nnnn3c2c1	.	.	.	.	.	/
Cc1cc(=O)oc2cc3oc(=O)cc(C)c3cc12	.	.	.	.	.	/
Cc1ccc(/C=C2\SC(=S)N(CCC(=O)NNC(=O)c3cccnc3)C2=O)cc1	.	.	39	.	.	.
Cc1cccc(CN2CCN(C(=O)c3cccc4ccccc34)CC2)c1	.	.	.	.	.	/
O=C1C(Cl)=C(Nc2ccccc2)C(=O)c2ccccc21	.	.	102	.	.	90
Cc1cc(C)c2c(CCl)cc(=O)oc2c1	.	.	65	.	.	97
N#C/C(=C\c1cc(O)c(O)c(O)c1)C(N)=O	.	.	59	42	.	.	pPAFAH FP conf=.
CC(C(=O)NC(=O)NC1CCCCC1)N(C)CC(=O)Nc1ccc(F)c(F)c1F (stereo unspecified)	.	.	.	.	.	/
O=S(=O)(NCc1ccccc1)c1ccc(Cl)cc1	.	.	.	.	.	/
CC1=C(C#N)C(=O)N(C2CCS(=O)(=O)C2)C(=O)/C1=C\c1ccco1 (stereo unspecified)	.	65	87	93	.	73
CC(C)c1ccc(S(=O)(=O)/N=C2\C=C(NS(=O)(=O)c3ccccc3)C(=O)c3ccccc32)cc1	.	.	78.6	26.4	.	75.0
c1ccc(-c2cc(N3CCOCC3)nc(-c3ccccc3)n2)cc1	.	.	.	.	.	/
CC1=NN(c2ccccc2)C(=O)/C1=C/c1ccc[nH]1	.	.	.	.	.	/
COc1ccccc1-n1c(C)cc(C=O)c1C	.	.	.	.	.	/
CCN(CC)C(=O)CSc1nc(-c2cccs2)cc(-c2cccs2)c1C#N	.	.	.	.	.	/
CCOC(=O)c1ccccc1NC(=O)CN1C(=O)NC(C)(CCc2ccccc2)C1=O (stereo unspecified)	.	.	.	.	.	/
O=C(O)c1ccccc1Nc1ccc([N+](=O)[O-])cc1C(=O)O	.	.	.	.	.	/
CCOc1ccccc1NC(=O)COC(=O)c1cnc(C)cn1	.	/	/	.	.	/
Cc1ccccc1-n1ncc2c([N+](=O)[O-])cc([N+](=O)[O-])cc21	.	.	39.0	.	.	.
Cc1cc(C(=O)CN2C(=O)c3ccccc3S2(=O)=O)c(C)n1CC1CCCO1 (stereo unspecified)	.	.	73	.	.	.
SMILES	PME-1 inh	Fam108B counter	GSTO1 inh	pPAFAH FP inh	PAD4 FP inh	GSTO1 inh conf	others
S=c1[nH]c2ccccc2n2c(=S)[nH]nc12	.	.	59	.	.	39
O=C1C(NS(=O)(=O)c2cccs2)=C(N2CCN(c3cccc(Cl)c3)CC2)C(=O)c2ccccc21	.	.	50	.	.	.
COCc1cc(C)nc(SCC(=O)Oc2ccccc2)c1C#N	.	.	.	.	.	/
CC1(C)CC(=O)C2=C(C1)N(C1CCCCC1)C(=O)C2(O)C(F)(F)F (stereo unspecified)	.	.	65	.	.	.
O=[N+]([O-])c1cncc([N+](=O)[O-])c1Nc1cccc(O)c1	.	.	70	.	.	.
COc1ccc(-c2cc(=O)oc3c(O)c(O)ccc23)cc1	.	.	58	43	.	.	pPAFAH FP conf=80
CCC(Sc1nc(-c2ccccc2)c(C#N)c(=O)[nH]1)C(=O)Nc1nnc(C)s1 (stereo unspecified)	.	.	61	.	.	63
COc1ccc(-n2nc3ccc(N)cc3n2)cc1Cl	.	.	53	.	.	49
O=C1CC(N(O)c2ccccc2)C(=O)N1c1cc(Cl)cc(Cl)c1 (stereo unspecified)	34	.	68	51	15	.	pPAFAH FP conf=.
CC(C)CC(NS(=O)(=O)c1cccc(C(=O)O)c1)C(=O)O (stereo unspecified)	.	.	51	.	.	.
CCOc1cc(CNc2ccc(O)cc2)cc(Br)c1OCc1ccccc1F	.	.	80	43	.	.	pPAFAH FP conf=.
O=C(NNC(=O)c1ccc(-c2ccc([N+](=O)[O-])cc2)o1)c1ccncc1	.	/	/	.	.	/
Cc1c(C=O)c(Cl)n(C)c(=O)c1C#N	.	.	53	.	27	84
N#CC1(c2nc3ccccc3[nH]2)CC1c1ccc2c(c1)OCO2 (stereo unspecified)	.	.	46	.	.	.
CCOC(=O)N1CCC(N2C(=O)c3ccccc3C2Nc2cc(C(=O)OC)cc(C(=O)OC)c2)CC1 (stereo unspecified)	.	.	59	.	.	.
COc1ccc(C(=O)NCN2CCN(c3ccccc3)CC2)cc1OC	.	/	/	.	.	/
CN1C(=O)c2cccc3c(Cl)ccc(c23)C1=O	.	.	.	.	.	/
COC(=O)C1=C(C)N(C)C(=O)/C1=C\c1ccco1	.	.	.	.	.	/
CCOCC(=O)Nc1nnc(Cc2ccc(OC)cc2)s1	.	.	39.3	.	.	.
COc1ccc(C)cc1S(=O)(=O)n1c([N+](=O)[O-])cnc1C	.	.	.	.	.	/
Nc1c(C(=O)NCc2ccc3c(c2)OCO3)c2nc3ccccc3nc2n1CCCN1CCOCC1	.	.	50	.	.	.
Cc1c(C(=O)Nc2ccccc2F)sc2ncn(CC(=O)N3CCOCC3)c(=O)c12	.	.	.	.	.	/
O=C(Cc1ccsc1)NNC(=O)c1ccccc1O	.	.	38	.	.	.
COCc1cc(C)nc(SCC(=O)c2ccc(O)c(O)c2)c1C#N	.	.	48	.	.	.
O=C(Nc1ccccc1F)c1ccc([N+](=O)[O-])s1	.	.	43.6	.	.	.
